In PubChem BioAssay AID1159607 (Small Molecule Screening Facility, UW Madison, 2016):
The whole screen tested about 70,000 compounds, of which about 400 (0.57%) were called active. Cut-off read from the data, not from the text of the source: active = FP signal below about 40; inactive = the rest. The sample as a whole holds a higher share of actives than the screen did.

System: RMI core complex (RMI1/RMI2) binding to FANCM MM2 peptide, human
Assay: disruptors of RMI1/RMI2 association with MM2 peptide – biochemical, fluorescence polarization, human, primary screen (AID 1159607)
Conditions: RMI core complex with F-MM2 peptide, at 33 µM, stronger effect = lower value

FP signal (polarization), inactive:
Cc1cccc(NC(=O)Cn2c(C)cc(C)c(-c3nc(-c4ccc(F)cc4)no3)c2=O)c1C 137, CCOC(=O)Cn1c(=NC(=O)c2ccnn2C)sc2cc(C(C)C)ccc21 69, COC1C=CC23c4cc5c(cc4CN(CC2O)[C@@H]3C1)OCO5 (stereo partly specified) 63, Cc1nnc(SCc2ccccc2[N+](=O)[O-])s1 61, CCOc1ccc(NC(=O)CC(NCCc2ccc(OC)cc2)C(=O)O)c([N+](=O)[O-])c1 (stereo unspecified) 51, COC(=O)Nc1ccc2c(c1)C(=O)N(C)c1ccccc1O2 57, COc1ccc2nc(-c3ccc(NC(=O)c4c(F)cccc4Cl)cc3)cn2n1 122, COc1ccc(S(=O)(=O)CC(=O)Nc2cc(C)nn2-c2nc3ccccc3s2)cc1 78, Cc1nc(-c2ccc(S(=O)(=O)N3CCN(C(=O)c4ccco4)CC3)s2)cs1 60, O=C(O)/C=C/C(=O)Nc1ccc(Oc2ccc(Cl)cc2)cc1 53, CCOC(=O)c1c(NC(=O)c2ccc(C(=O)OC)cc2)sc2c1CCC2 75, O=C(O)CCNC(=S)Nc1ccc(F)c(Cl)c1 54, Cc1cc(-c2nnc(NC(=O)/C=C/c3ccccc3Cl)o2)nn1C 63, CCCOc1ccc(S(=O)(=O)N2CCN(c3ccc(F)cc3)CC2)cc1C 66, COc1ccc(Cl)c2sc(NC(=O)C3CCCN(S(C)(=O)=O)C3)nc12 (stereo unspecified) 63, O=C(COc1ccc(Cl)cc1)Nc1ccc2c(c1)C(=O)NCCO2 60, O=C(/C=C/c1cccc(F)c1)c1cccs1 64, COc1cc(-c2nnc(NC(=O)c3ccc([N+](=O)[O-])cc3)o2)cc(OC)c1OC 54, CCCOc1ccc(Cn2c3ccccc3c3nc4ccccc4nc32)cc1 60, Oc1ccc(Br)cc1C=Nc1ccccn1 41, CC(C)(C)c1cc(NC(=O)CSc2nnc3ccccn23)cc(C(C)(C)C)c1 59, COc1ccc2nc(-c3ccc(F)c(NC(=O)c4ccccc4C(F)(F)F)c3)cn2n1 87, O=S(=O)(NCC(c1ccsc1)N1CCOCC1)c1ccc(F)cc1F (stereo unspecified) 65, CCOC(=O)c1ccc2nc(NC(=O)/C=C/c3ccccc3Cl)sc2c1 62, Cc1ccnc(NS(=O)(=O)c2ccc(NC(=O)c3ccc([N+](=O)[O-])o3)cc2)n1 61, O=C(NCCn1ncc2c(=O)n(Cc3cccc([N+](=O)[O-])c3)cnc21)C1CC(=O)N(c2ccc(F)cc2)C1 (stereo unspecified) 71, NC(=O)c1c(NC(=O)CCSc2ccc(Cl)cc2)sc2c1CCCCC2 102, COc1ccc(-c2nnc(NC(=O)CSc3ccc(Cl)cc3)s2)cc1 67, CCSc1nnc(NC(=O)c2cc(=O)c(OC)co2)s1 64, CS(=O)(=O)NCC(c1ccco1)N1CCOCC1 (stereo unspecified) 57, O=C(Nc1cc2ccccc2cc1NC(=O)c1ccc(N2C(=O)CCC2=O)cc1)c1ccc(N2C(=O)CCC2=O)cc1 57, COc1ccc(NC(=O)c2c(F)cccc2F)cc1N1CCCCC1=O 54, C=Cc1cc2ccc(C)cc2nc1Cl 58, COc1cn(CC(=O)Nc2cccc(F)c2)c(CN2CCN(c3ccccc3)CC2)cc1=O 54, COC(=O)c1cc(OC)c(OC)cc1NC(=O)C1Cc2ccccc2C(=O)O1 (stereo unspecified) 56, COc1ccccc1/C=C/C(=O)NC(=S)N1CCCC1 59, CCOC(=O)N1CCc2c(sc(NC(=O)CSc3ccccc3)c2C(N)=O)C1 67, O=C(CCCSc1ccc(NC(=O)C2CC2)nn1)NCc1ccccn1 67, CC1CCc2c(sc(NC(=O)c3cccc([N+](=O)[O-])c3)c2C#N)C1 (stereo unspecified) 48, COc1cccn(Cc2n[nH]c(=S)n2C)c1=O 59, Cc1cc(C(=O)Nc2sccc2-c2nc3ccccc3s2)on1 107, COc1cccc2cc(-c3cc(=O)oc4cc(OCC(=O)OC(C)(C)C)ccc34)c(=O)oc12 67, Cn1nccc1-c1nnc(NC(=O)c2c(F)cccc2Cl)o1 75, COc1ccc(OC)c(Nc2nc(CC(=O)Nc3nc4ccccc4s3)cs2)c1 66, COc1ccc(-c2csc3c(=O)n(Cc4ccccc4Cl)cnc23)cc1 63, CCN1CCOc2ccc(NC(=O)c3cc4ccccc4oc3=O)cc2C1=O 62, NC(=O)c1cnn(-c2ccccc2)c1N 55, c1ccc(-c2nc(SCc3nc4ccccc4[nH]3)oc2-c2ccccc2)cc1 64, COc1ccc(-c2nc(NC(=O)c3cccc(NS(=O)(=O)c4ccccc4)c3)sc2C)cc1 52, CC1CCCCC1NC(=O)C(=O)c1cn(CC(=O)N2CCCCC2)c2ccccc12 (stereo unspecified) 56, Cc1ccc(S(=O)(=O)Nc2ccc3c(c2)C(=O)NCCO3)c(C)c1 64, Cc1cc(C)c2nc(N(CCN(C)C)C(=O)/C=C/c3cccs3)sc2c1 92, O=C(CC1CCCCN1S(=O)(=O)c1cccs1)Nc1ncccn1 (stereo unspecified) 69, CC1(C)Cc2cccc(OCc3ccc(C(=O)NCCN4CCOCC4)cc3)c2O1 54, O=C(Cn1cc(-c2nnc(-c3ccccc3)o2)c2ccccc21)N1CCCC1 130, Cc1ccccc1OCCCn1c(C2CC(=O)N(C(C)(C)C)C2)nc2ccccc21 (stereo unspecified) 69

FP signal (polarization), active:
COc1ccc2nc(-c3ccc(OC)c(NC(=O)c4ccccc4Cl)c3)cn2n1 13, CC[N+](C)(CC)CCC[n+]1c(-c2ccccc2)c2cc(N)ccc2c2ccc(N)cc21 -45, O=C(COc1ccc(Cl)cc1Cl)Nc1nnc(SCC(=O)Nc2nnc(-c3cccc([N+](=O)[O-])c3)s2)s1 16, O=C(Cc1csc(Nc2ccc(F)cc2)n1)NCc1ccccn1 9, COc1ccc(-c2csc3c(=O)n(Cc4cc(=O)n5ccccc5n4)cnc23)cc1OC -23
